These results are taken from PubChem BioAssay (NCI).

Common to all, as to assay: NCI-60 one-dose screen, 48 h (100 = growth as untreated, 0 = no growth, -100 = all killed)
One assay relates to SR leukemia. Particulars: 10 µM unless noted.
The subject of another assay is RPMI-8226 leukemia. As to conditions: 10 µM unless noted.
The next assay has as its system OVCAR-8 ovarian. As to conditions: 10 µM unless noted.
A further assay has as its system OVCAR-5 ovarian. As to conditions: 10 µM unless noted.
Another assay deals with OVCAR-4 ovarian. As to conditions: 10 µM.
The subject of another assay is OVCAR-3 ovarian. Particulars: 10 µM unless noted.
Another assay concerns HS 578T breast. Particulars: 10 µM unless noted.
Another assay has as its system T-47D breast. As to conditions: 10 µM unless noted.
The next assay deals with BT-549 breast. Particulars: 10 µM unless noted.
Another assay relates to MDA-MB-435 melanoma. Particulars: 10 µM unless noted.
A further assay relates to SW-620 colon. Particulars: 10 µM unless noted.
The test system of the next assay is MCF7 breast. As to conditions: 10 µM unless noted.
The test system of another assay is HCT-116 colon. Particulars: 10 µM unless noted.
Another assay relates to HCC-2998 colon. As to conditions: 10 µM unless noted.
The next assay deals with KM12 colon. As to conditions: 10 µM unless noted.
For another assay, the system named is SK-OV-3 ovarian. As to conditions: 10 µM unless noted.
For a further assay, the system named is IGROV1 ovarian. Particulars: 10 µM unless noted.
The test system of another assay is NCI/ADR-RES ovarian. As to conditions: 10 µM unless noted.

This is part of a sample that, as a whole, favours compounds with a hit. Of some 83,000 tested, about 20% had one in any assay.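 Negative percent growth values reflect cell death: -40 means 40% of the cells present at the start died, and -100 means all died.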 Values without a mark were called inactive. Calls of active or inactive are those of the source. How the source made its calls: active means growth percent below 10; inactive means the rest.

Take `COc1ccc(NC(=S)NNc2ccc(-c3ccc(OC)c(OC)c3)nn2)cc1`: the growth in the assay on SR leukemia is 98.1%; in the assay with RPMI-8226 leukemia, 103%; in the assay on OVCAR-8 ovarian, 101%; in the assay with OVCAR-5 ovarian, 103%; in the assay on OVCAR-4 ovarian, 100%; in the assay on OVCAR-3 ovarian, 110%. In addition, the growth is 95.8% with HS 578T breast; 96.4% in the assay on T-47D breast; 98.5% in the assay on BT-549 breast; 107% in the assay on MDA-MB-435 melanoma; 102% with SW-620 colon; 96.5% in the assay on MCF7 breast. Moreover, the growth in the assay with HCT-116 colon was 102%; in the assay on HCC-2998 colon, 109%; in the assay on KM12 colon, 104%.

As to `CC1(C)CC[C@]2(C(=O)OC(=O)[C@]34CCC(C)(C)C[C@@H]3C3=CC[C@@H]5[C@@]6(C)CCC(=O)C(C)(C)[C@@H]6CC[C@@]5(C)[C@]3(C)CC4)CC[C@]3(C)C(=CC[C@@H]4[C@@]5(C)CCC(=O)C(C)(C)[C@@H]5CC[C@]43C)[C@H]2C1`, the growth with SR leukemia was 65% [100 µM]; with RPMI-8226 leukemia, 61% [100 µM]; in the assay on OVCAR-8 ovarian, 59.8% [100 µM]; with OVCAR-5 ovarian it was 98.3% [100 µM]; in the assay on SK-OV-3 ovarian, 72.9% [100 µM]; with IGROV1 ovarian it was 84.4% [100 µM]. Also, the growth with OVCAR-3 ovarian was 74% [100 µM]; with HS 578T breast it was 57.3% [100 µM]; with NCI/ADR-RES ovarian it was 69.5% [100 µM]; in the assay on T-47D breast it was 48.1% [100 µM]; in the assay with BT-549 breast, 75.3% [100 µM]; in the assay on MDA-MB-435 melanoma, 63.2% [100 µM]. Also, the growth was 70% [100 µM] in the assay on SW-620 colon; 51.8% [100 µM] in the assay with MCF7 breast; 41% [100 µM] in the assay with HCT-116 colon; 98.2% [100 µM] in the assay with HCC-2998 colon; 67.2% [100 µM] in the assay with KM12 colon.

With `C=C(C)[C@@H]1CC[C@]2(C(=O)NCCCCCCN(CCCN)CCCN)CC[C@]3(C)[C@H](CC[C@@H]4[C@@]5(C)CC[C@H](OCCCN)C(C)(C)[C@@H]5CC[C@]43C)[C@@H]12`, the growth in the assay with SR leukemia is 18.4% [100 µM]; in the assay on RPMI-8226 leukemia, 29.3% [100 µM]; in the assay on OVCAR-8 ovarian it was -28.3% [100 µM] (active); with OVCAR-5 ovarian, 90.5% [100 µM]; in the assay with SK-OV-3 ovarian it was 97.9% [100 µM]; in the assay on IGROV1 ovarian it was 27.3% [100 µM]. In addition, the growth with OVCAR-3 ovarian was 71.8% [100 µM]; in the assay with HS 578T breast it was 94.9% [100 µM]; in the assay with NCI/ADR-RES ovarian, 86.3% [100 µM]; in the assay with T-47D breast, 85.3% [100 µM]; with BT-549 breast, 118% [100 µM]; with MDA-MB-435 melanoma, 89.6% [100 µM]. The growth in the assay with SW-620 colon is 7.33% [100 µM] (active); in the assay with MCF7 breast, 14.5% [100 µM]; with HCT-116 colon, 12.6% [100 µM]; in the assay with HCC-2998 colon, 77.1% [100 µM].

With `O=C1Nc2ccccc2/C1=C/C(=O)c1ccc(N2CCCCC2)cc1`, the growth in the assay with SR leukemia is 16.9%; in the assay with RPMI-8226 leukemia it was 26.9%; in the assay on OVCAR-8 ovarian it was 54.9%; with OVCAR-5 ovarian, 104%; in the assay with SK-OV-3 ovarian, 100%; in the assay with IGROV1 ovarian it was 50%. Moreover, the growth in the assay with OVCAR-3 ovarian is 10.4%; in the assay with HS 578T breast, 93.4%; in the assay on NCI/ADR-RES ovarian, 90.3%; with T-47D breast, 59.9%; with BT-549 breast, 90.8%; in the assay with MDA-MB-435 melanoma, 88.2%. For the same compound, the growth with SW-620 colon is -22.7% (active); in the assay on MCF7 breast it was 68.9%; in the assay on HCT-116 colon it was 92.7%; in the assay on HCC-2998 colon, 105%; in the assay with KM12 colon, 90.5%.

On to `CN(C)c1ccc(-c2ccc(-c3ccc(C(=N)N)cc3)s2)cc1`, for which the growth in the assay on SR leukemia is 5.33% (active); in the assay on RPMI-8226 leukemia, -40% (active); in the assay on OVCAR-8 ovarian it was 57.6%; in the assay on OVCAR-5 ovarian it was -55.2% (active); in the assay on OVCAR-4 ovarian it was 8.97% (active); in the assay with OVCAR-3 ovarian it was -85.3% (active). Moreover, the growth with HS 578T breast is 104%; in the assay on NCI/ADR-RES ovarian, 46.3%; with T-47D breast it was -50.8% (active); in the assay on BT-549 breast, 96.2%; in the assay with MDA-MB-435 melanoma, -77.6% (active); with SW-620 colon it was -54.9% (active). Also, the growth in the assay with MCF7 breast was -55.3% (active); in the assay on HCC-2998 colon, -74.2% (active); with KM12 colon, -73% (active).

On to `CC1(C)CC[C@]2(C(N)=O)CC[C@]3(C)C(=CC[C@@H]4[C@@]5(C)C/C(=C/c6ccncc6)C(=O)C(C)(C)[C@@H]5CC[C@]43C)[C@@H]2C1`, for which the growth was 2.61% [100 µM] (active) with SR leukemia; -29.1% [100 µM] (active) with RPMI-8226 leukemia; -28.6% [100 µM] (active) with OVCAR-8 ovarian; -81.9% [100 µM] (active) in the assay on OVCAR-5 ovarian; -45.7% [100 µM] (active) in the assay on SK-OV-3 ovarian; -72.3% [100 µM] (active) with IGROV1 ovarian. In addition, the growth in the assay on OVCAR-3 ovarian was -69.5% [100 µM] (active); with HS 578T breast it was -22.1% [100 µM] (active); in the assay on NCI/ADR-RES ovarian, -48% [100 µM] (active); with T-47D breast, -24.8% [100 µM] (active); in the assay on BT-549 breast, -24.9% [100 µM] (active); in the assay with MDA-MB-435 melanoma, -56.3% [100 µM] (active). Moreover, the growth in the assay with SW-620 colon is -32.1% [100 µM] (active); in the assay on MCF7 breast, -36.6% [100 µM] (active); in the assay with HCT-116 colon, -22.7% [100 µM] (active); in the assay on HCC-2998 colon, -50.4% [100 µM] (active); in the assay with KM12 colon, -52.3% [100 µM] (active).

For `C=C(C)[C@@H]1CC[C@]2(COCCC#N)CC[C@]3(C)[C@H](CC[C@@H]4[C@@](C)(CCCNCCC#N)[C@H](C(=C)C)CC[C@]43C)[C@@H]12`, the growth in the assay with SR leukemia is 19.1% [100 µM]; in the assay with RPMI-8226 leukemia, -37.1% [100 µM] (active); with OVCAR-8 ovarian it was 3.88% [100 µM] (active); in the assay on OVCAR-5 ovarian, 36.7% [100 µM]; in the assay with SK-OV-3 ovarian it was 65.1% [100 µM]; in the assay on IGROV1 ovarian it was 7.81% [100 µM] (active). Also, the growth with OVCAR-3 ovarian is -0.365% [100 µM] (active); in the assay with HS 578T breast it was 22.2% [100 µM]; in the assay with NCI/ADR-RES ovarian, 46.3% [100 µM]; with T-47D breast, 23.4% [100 µM]; with BT-549 breast, 41% [100 µM]; with MDA-MB-435 melanoma, 1.59% [100 µM] (active). Also, the growth with SW-620 colon is -38.3% [100 µM] (active); in the assay on MCF7 breast, 9.79% [100 µM] (active); in the assay with HCT-116 colon, -53.8% [100 µM] (active); in the assay on HCC-2998 colon, 12.9% [100 µM]; in the assay on KM12 colon, 27.4% [100 µM].

In the case of `CCN(CC)c1ccc2cc(C(Nc3ccc(C)cc3)c3nnnn3C(C)(C)C)c(=O)oc2c1` (stereo unspecified), the growth is 94.5% in the assay on SR leukemia; 87.4% in the assay with RPMI-8226 leukemia; 98.4% with OVCAR-8 ovarian; 101% in the assay on OVCAR-5 ovarian; 102% in the assay with SK-OV-3 ovarian; 97.4% with IGROV1 ovarian. In addition, the growth is 101% in the assay with OVCAR-3 ovarian; 90.7% in the assay with HS 578T breast; 90.6% with NCI/ADR-RES ovarian; 71.1% in the assay with T-47D breast; 89.1% in the assay on BT-549 breast; 97.5% in the assay on MDA-MB-435 melanoma. For the same compound, the growth is 102% in the assay on SW-620 colon; 81.4% in the assay on MCF7 breast; 87.9% in the assay with HCT-116 colon; 107% in the assay on HCC-2998 colon; 103% in the assay on KM12 colon.
